Experimental data: the supplement of paper PMC11732987, “Enantioselective OTUD7B fragment discovery through chemoproteomics screening and high-throughput optimisation” (Communications Chemistry, 2025)

Columns and labels:
Assay in all cases: log2 ratio of Biotin-Ahx-Ub-VS probe labelling (fragment/DMSO); higher = less target engagement (more negative = stronger competition), active = hit call of the paper (q ≤ 0.05, log2 ratio ≤ -1)
Settings in all cases: compound concentration: 200 uM; treatment time: 3 h
[1] = molecular target: T1, OTUD6B (UniProt Q8N6M0)
T1 sequence (whole entry): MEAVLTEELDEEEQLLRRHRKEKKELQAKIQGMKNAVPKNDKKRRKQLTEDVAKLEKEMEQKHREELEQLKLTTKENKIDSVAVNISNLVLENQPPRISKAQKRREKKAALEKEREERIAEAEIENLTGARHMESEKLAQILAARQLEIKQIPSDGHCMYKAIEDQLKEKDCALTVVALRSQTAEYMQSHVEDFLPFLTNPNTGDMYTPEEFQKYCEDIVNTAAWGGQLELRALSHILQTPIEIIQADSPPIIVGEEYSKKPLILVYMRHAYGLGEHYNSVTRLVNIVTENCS
Method in brief: (§1)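 Labelling with Biotin-Ahx-Ub-VS (0.5 µM final, 1 h) followed a 3 h triplicate treatment of HEK293T lysate (495 µg per sample, Tris/CHAPS/IGEPAL buffer with protease inhibitors) with fragment at 200 µM or vehicle. Labelled DUBs were NeutrAvidin-enriched, digested with LysC and trypsin, and run by diaPASEF LC-MS/MS. The values, average log2 fragment/vehicle ratios by unpaired t-test, come from global-median-normalised Spectronaut label-free quantities. Proteins with ≥2 unique peptides were used.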

[2] = molecular target: T2, OTUD7B (UniProt Q6GQQ9)
T2 sequence (whole entry): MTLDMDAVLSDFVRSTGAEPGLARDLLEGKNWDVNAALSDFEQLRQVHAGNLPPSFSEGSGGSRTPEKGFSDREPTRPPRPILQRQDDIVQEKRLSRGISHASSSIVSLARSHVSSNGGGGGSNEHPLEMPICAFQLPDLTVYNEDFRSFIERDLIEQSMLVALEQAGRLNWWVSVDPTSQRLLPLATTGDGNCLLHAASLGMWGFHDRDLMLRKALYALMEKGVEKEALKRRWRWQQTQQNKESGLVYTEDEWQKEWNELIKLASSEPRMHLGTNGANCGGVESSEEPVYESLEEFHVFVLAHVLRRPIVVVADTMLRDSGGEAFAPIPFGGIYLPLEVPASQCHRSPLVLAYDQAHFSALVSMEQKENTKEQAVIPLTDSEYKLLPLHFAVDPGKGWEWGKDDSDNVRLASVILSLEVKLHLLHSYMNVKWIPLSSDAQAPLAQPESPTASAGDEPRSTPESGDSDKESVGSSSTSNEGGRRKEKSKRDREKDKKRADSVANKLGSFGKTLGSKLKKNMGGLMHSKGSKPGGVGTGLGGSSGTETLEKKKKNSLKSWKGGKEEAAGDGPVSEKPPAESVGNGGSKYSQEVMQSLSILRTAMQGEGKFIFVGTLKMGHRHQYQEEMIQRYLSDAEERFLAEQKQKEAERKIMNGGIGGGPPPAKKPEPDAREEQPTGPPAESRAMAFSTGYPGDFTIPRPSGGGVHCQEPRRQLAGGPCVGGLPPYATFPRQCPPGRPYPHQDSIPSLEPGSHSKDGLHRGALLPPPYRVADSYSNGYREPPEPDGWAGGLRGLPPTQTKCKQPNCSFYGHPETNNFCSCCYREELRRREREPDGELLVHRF
Method in brief: as §1

[3] = molecular target: PRPF8 (UniProt Q6P2Q9)
Method in brief: as §1

[4] = molecular target: T3, PSMD7 (UniProt P51665)
T3 sequence (whole entry): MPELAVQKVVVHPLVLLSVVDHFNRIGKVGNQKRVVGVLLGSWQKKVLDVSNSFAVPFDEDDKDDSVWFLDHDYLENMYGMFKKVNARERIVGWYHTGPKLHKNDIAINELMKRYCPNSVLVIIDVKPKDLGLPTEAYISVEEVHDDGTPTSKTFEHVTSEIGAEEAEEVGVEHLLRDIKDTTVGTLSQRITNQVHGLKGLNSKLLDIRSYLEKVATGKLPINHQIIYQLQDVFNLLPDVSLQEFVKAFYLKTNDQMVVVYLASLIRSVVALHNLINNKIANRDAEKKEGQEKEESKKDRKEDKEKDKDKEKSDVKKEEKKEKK
Method in brief: as §1

[5] = molecular target: UCHL1 (UniProt P09936)
Sequence of UCHL1 (P09936 whole entry, looked up): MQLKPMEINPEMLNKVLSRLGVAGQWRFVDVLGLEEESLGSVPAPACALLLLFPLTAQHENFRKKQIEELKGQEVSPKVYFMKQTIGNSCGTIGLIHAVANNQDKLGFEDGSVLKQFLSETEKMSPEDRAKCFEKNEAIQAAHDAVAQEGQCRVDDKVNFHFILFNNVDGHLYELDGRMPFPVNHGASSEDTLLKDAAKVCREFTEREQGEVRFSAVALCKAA
Method in brief: as §1

[6] = molecular target: T4, UCHL3 (UniProt P15374)
T4 sequence (whole entry): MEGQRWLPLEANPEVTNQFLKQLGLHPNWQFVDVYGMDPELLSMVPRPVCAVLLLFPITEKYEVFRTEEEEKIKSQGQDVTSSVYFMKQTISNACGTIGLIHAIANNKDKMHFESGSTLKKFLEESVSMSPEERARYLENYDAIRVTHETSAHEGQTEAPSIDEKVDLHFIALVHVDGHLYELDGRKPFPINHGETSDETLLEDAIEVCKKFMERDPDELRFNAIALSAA
Method in brief: as §1

[7] = molecular target: T5, UCHL5 (UniProt Q9Y5K5)
T5 sequence (whole entry): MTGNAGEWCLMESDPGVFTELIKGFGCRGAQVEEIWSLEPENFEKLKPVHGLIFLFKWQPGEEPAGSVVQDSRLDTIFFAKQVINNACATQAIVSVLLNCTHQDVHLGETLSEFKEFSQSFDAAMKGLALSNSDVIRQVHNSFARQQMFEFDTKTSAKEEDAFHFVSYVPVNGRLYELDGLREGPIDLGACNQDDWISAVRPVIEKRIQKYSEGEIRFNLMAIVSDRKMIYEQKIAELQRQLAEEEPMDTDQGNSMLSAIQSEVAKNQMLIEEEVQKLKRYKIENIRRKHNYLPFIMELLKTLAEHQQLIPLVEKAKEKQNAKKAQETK
Method in brief: as §1

[8] = molecular target: USP10 (UniProt Q14694)
Sequence of USP10 (Q14694 whole entry): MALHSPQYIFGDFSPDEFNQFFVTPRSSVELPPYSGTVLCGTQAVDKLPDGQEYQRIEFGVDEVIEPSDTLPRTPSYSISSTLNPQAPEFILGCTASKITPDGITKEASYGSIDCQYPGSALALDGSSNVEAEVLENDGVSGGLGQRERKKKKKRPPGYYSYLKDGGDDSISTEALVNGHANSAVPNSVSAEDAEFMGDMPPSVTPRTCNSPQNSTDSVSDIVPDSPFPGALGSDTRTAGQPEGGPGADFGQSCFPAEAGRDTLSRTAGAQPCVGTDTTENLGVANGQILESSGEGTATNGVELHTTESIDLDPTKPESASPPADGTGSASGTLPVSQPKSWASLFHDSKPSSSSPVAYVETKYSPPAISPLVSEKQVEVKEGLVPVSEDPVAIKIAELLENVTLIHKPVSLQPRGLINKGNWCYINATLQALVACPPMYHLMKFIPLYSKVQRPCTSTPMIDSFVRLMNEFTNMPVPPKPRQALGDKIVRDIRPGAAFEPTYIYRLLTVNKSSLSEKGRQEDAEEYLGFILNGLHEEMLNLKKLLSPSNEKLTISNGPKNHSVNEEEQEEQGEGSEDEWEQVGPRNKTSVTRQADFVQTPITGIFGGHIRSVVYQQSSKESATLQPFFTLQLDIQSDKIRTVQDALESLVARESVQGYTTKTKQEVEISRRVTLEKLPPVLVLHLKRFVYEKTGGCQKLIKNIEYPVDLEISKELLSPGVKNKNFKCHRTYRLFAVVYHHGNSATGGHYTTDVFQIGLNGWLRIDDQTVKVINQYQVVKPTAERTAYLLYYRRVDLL
Method in brief: as §1

[9] = molecular target: T6, USP15 (UniProt Q9Y4E8)
T6 sequence (whole entry): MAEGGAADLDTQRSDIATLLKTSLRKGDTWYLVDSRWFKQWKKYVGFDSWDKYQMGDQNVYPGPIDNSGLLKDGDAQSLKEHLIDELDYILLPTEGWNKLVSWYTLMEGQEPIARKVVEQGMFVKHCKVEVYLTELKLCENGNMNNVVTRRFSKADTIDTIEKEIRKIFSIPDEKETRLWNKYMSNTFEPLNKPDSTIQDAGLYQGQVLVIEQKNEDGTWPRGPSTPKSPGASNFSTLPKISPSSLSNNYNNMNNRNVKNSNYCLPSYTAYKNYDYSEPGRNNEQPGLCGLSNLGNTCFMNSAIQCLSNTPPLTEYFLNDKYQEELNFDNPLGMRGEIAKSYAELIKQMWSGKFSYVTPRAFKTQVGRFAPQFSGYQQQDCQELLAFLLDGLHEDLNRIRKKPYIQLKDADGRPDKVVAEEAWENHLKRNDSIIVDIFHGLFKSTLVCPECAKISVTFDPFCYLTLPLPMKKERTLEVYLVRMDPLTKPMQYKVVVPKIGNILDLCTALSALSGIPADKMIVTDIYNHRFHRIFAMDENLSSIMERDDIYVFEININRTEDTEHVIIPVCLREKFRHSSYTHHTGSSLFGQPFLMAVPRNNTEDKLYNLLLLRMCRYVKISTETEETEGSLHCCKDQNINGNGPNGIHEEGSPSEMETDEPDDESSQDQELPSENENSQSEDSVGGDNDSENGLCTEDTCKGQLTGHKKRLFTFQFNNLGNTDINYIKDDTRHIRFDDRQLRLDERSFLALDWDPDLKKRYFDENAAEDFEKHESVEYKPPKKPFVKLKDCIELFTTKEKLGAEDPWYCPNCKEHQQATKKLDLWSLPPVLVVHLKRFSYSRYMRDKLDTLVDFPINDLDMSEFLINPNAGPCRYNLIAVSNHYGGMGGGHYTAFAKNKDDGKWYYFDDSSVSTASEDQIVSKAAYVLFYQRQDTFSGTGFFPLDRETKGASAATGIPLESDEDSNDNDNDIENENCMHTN
Method in brief: as §1

[10] = molecular target: USP16 (UniProt Q9Y5T5)
Sequence of USP16 (Q9Y5T5 whole entry, looked up): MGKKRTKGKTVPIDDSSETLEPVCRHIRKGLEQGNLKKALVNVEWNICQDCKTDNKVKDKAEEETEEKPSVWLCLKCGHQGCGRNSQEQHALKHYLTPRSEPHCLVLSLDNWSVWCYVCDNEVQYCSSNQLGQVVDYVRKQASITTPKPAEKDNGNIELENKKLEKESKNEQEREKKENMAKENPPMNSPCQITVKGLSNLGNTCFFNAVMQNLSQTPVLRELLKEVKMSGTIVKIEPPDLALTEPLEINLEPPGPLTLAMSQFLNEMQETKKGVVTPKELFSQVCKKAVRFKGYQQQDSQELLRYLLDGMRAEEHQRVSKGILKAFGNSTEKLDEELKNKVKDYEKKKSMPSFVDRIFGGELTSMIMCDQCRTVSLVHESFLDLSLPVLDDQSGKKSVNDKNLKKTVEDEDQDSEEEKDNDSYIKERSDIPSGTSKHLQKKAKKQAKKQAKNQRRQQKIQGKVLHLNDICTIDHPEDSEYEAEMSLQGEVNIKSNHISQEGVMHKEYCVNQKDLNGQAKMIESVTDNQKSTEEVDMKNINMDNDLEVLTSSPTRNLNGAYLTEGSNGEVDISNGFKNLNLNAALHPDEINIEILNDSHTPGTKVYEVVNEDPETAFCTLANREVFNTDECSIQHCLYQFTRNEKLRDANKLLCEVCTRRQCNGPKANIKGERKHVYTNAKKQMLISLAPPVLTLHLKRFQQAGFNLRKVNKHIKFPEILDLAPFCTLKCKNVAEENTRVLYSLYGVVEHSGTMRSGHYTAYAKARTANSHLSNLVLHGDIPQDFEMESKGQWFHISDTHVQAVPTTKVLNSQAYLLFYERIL
Method in brief: as §1

Measured: log2 ratio of Biotin-Ahx-Ub-VS probe labelling

O=C(CCl)NCc1ccc(N2CCOCC2)c(F)c1
inactive: [1] 0.111 | [2] -0.497 | [3] -0.0572 | [4] 0.0258 | [6] 0.309 | [7] -0.0833 | [8] -0.131 | [9] -0.0773 | [10] -0.0789
active: [5] -1.41
